Among the test systems are NCI-H23 lung; NCI-H226 lung; NCI-H322M lung; HOP-62 NSCLC; NCI-H460 lung; HOP-92 NSCLC; NCI-H522 lung; A549/ATCC NSCLC; 786-0 renal; COLO 205 colon.
Holding throughout (experiment): NCI-60 one-dose screen, 48 h (100 = growth as untreated, 0 = no growth, -100 = all killed)
Conditions in all cases: 10 µM

Structures are written as SMILES. Compounds without any hit were thinned out: in the full panel of roughly 83,000, 20% have a hit.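 For each line, cells grew in 96-well plates with the test compound present at a single concentration for 48 hours.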 Values without a mark were called inactive. The source made the active and inactive calls. The calls were made as follows: active = growth percent below 10; inactive = the rest.

Regarding `CCn1nc(-c2ccc(C(=O)OC)cc2)nc2c(=O)n(C)c(=O)nc1-2`, the growth with NCI-H23 lung was 104%; with NCI-H226 lung, 33.5%; in the assay on NCI-H322M lung, 45.4%; in the assay on HOP-62 NSCLC it was -1.34% (active); in the assay with NCI-H460 lung, 47.8%; in the assay with HOP-92 NSCLC it was -13.1% (active). Also, the growth is 77% with NCI-H522 lung, 35.8% in the assay with A549/ATCC NSCLC, -18.7% (active) in the assay with 786-0 renal and 87.2% with COLO 205 colon.

As for `COc1cccc(C(=O)NNc2nc(N3CCOCC3)nc(N3CCN(C(c4ccccc4)c4ccccc4)CC3)n2)c1`, the growth was 84.2% with NCI-H23 lung; 83.6% in the assay on NCI-H226 lung; 82.8% with NCI-H322M lung; 82.2% with HOP-62 NSCLC; 87.8% in the assay on NCI-H460 lung; 70.3% in the assay with HOP-92 NSCLC. The growth with NCI-H522 lung was 86.6%; in the assay with A549/ATCC NSCLC it was 62.4%; in the assay on 786-0 renal it was 86.6%; in the assay on COLO 205 colon it was 75.4%.

For the compound `COc1ccc(-c2nnc(SCC(=O)c3ccccc3)o2)cc1`, the growth in the assay on NCI-H23 lung was 91.2%; in the assay with NCI-H226 lung, 97.5%; in the assay on NCI-H322M lung, 107%; in the assay with HOP-62 NSCLC it was 84.5%; in the assay on NCI-H460 lung, 105%; in the assay on HOP-92 NSCLC, 89.2%. Also, the growth with NCI-H522 lung was 83.9%; in the assay with A549/ATCC NSCLC it was 98.1%; in the assay on 786-0 renal, 79.4%; with COLO 205 colon it was 107%.

Regarding `COc1cccc2c1O/C(=C\c1ncc([N+](=O)[O-])n1C)C2=O`, the growth with NCI-H23 lung was -20.4% (active); with NCI-H226 lung, -16.4% (active); in the assay with NCI-H322M lung, 23.9%; in the assay with HOP-62 NSCLC, -28.5% (active); in the assay with NCI-H460 lung, -34.1% (active); in the assay on HOP-92 NSCLC, -36.8% (active). Besides, the growth in the assay on NCI-H522 lung is -56.8% (active); with A549/ATCC NSCLC it was -23.8% (active); with 786-0 renal, -28.7% (active); in the assay on COLO 205 colon, -57.8% (active).

In the case of `CCCN(CCC)CCCNC(=O)c1cc2c(-c3ccc(OC)c(OC)c3)nn(C)c2s1`, the growth is 11.6% in the assay with NCI-H23 lung; 37.5% in the assay on NCI-H226 lung; 22% in the assay on NCI-H322M lung; 34.5% in the assay on HOP-62 NSCLC; 8.52% (active) with NCI-H460 lung; -7.72% (active) in the assay with HOP-92 NSCLC. Further, the growth in the assay on NCI-H522 lung was -17% (active); with A549/ATCC NSCLC, 9.14% (active); in the assay with 786-0 renal, 29.5%; in the assay on COLO 205 colon, 90.1%.

Turning to `O=C(NNc1nc(N2CCCC2)nc(N2CCCC2)n1)c1ccccc1`, the growth was 99.3% in the assay on NCI-H23 lung; 107% with NCI-H226 lung; 94.9% in the assay on NCI-H322M lung; 101% with HOP-62 NSCLC; 117% in the assay on NCI-H460 lung; 83.5% with HOP-92 NSCLC. In addition, the growth in the assay with NCI-H522 lung is 94.2%; with A549/ATCC NSCLC it was 104%; in the assay with 786-0 renal it was 121%; in the assay with COLO 205 colon, 109%.

In the case of `CCOC(=O)c1cc2c(n1Cc1ccccc1)-c1oncc1CC2`, the growth was 89.5% in the assay on NCI-H23 lung; 84.4% in the assay with NCI-H226 lung; 60.4% in the assay on NCI-H322M lung; 92.5% in the assay with HOP-62 NSCLC; 19.6% in the assay on NCI-H460 lung; 75.6% with HOP-92 NSCLC. Also, the growth was 41.1% in the assay with NCI-H522 lung, 89.1% with A549/ATCC NSCLC, 107% with 786-0 renal and 86.2% in the assay with COLO 205 colon.

`O=C(NCCc1nccs1)c1cnc2c(S)cccc2c1`: the growth in the assay on NCI-H23 lung was 34.2%; in the assay with NCI-H226 lung it was 46.1%; in the assay with NCI-H322M lung, 29.7%; with HOP-62 NSCLC, 29.3%; in the assay on NCI-H460 lung it was 0.683% (active); in the assay with HOP-92 NSCLC it was 54.5%. In addition, the growth in the assay with NCI-H522 lung is -65.7% (active); in the assay on A549/ATCC NSCLC, 12.6%; with 786-0 renal, 47%; in the assay with COLO 205 colon, -52.4% (active).

As for `O=C1CC[C@@H](C(=O)N[C@H]2CSSC[C@@H](C(=O)N/C=C/c3ccc(O)cc3)NC(=O)[C@H](Cc3ccccc3)NC(=O)[C@@H]3CCCN3C(=O)[C@@H]3CCCN3C2=O)N1`, the growth in the assay with NCI-H23 lung is 96.5%; with NCI-H226 lung, 93.5%; in the assay on NCI-H322M lung, 108%; in the assay with HOP-62 NSCLC, 78.2%; in the assay on NCI-H460 lung, 102%; with HOP-92 NSCLC, 99.2%. Moreover, the growth in the assay with NCI-H522 lung was 87.4%; with A549/ATCC NSCLC it was 85.2%; in the assay on 786-0 renal, 118%; in the assay on COLO 205 colon, 102%.

(Values after PubChem BioAssay (NCI).)
